Bioassay records from PubChem.
D2 ag-1: agonists of human D2 dopamine receptor (beta-arrestin); P14416; activation, % (no concentration beside the values); hit rate 0.084% among 360,000; DiscoveRx PathHunter D2 beta-arrestin, luminescence, 90 min; 100% = 57 uM dopamine signal; AID 624465; in the data active = activation above about 40%
Target sequence (P14416 whole entry, looked up): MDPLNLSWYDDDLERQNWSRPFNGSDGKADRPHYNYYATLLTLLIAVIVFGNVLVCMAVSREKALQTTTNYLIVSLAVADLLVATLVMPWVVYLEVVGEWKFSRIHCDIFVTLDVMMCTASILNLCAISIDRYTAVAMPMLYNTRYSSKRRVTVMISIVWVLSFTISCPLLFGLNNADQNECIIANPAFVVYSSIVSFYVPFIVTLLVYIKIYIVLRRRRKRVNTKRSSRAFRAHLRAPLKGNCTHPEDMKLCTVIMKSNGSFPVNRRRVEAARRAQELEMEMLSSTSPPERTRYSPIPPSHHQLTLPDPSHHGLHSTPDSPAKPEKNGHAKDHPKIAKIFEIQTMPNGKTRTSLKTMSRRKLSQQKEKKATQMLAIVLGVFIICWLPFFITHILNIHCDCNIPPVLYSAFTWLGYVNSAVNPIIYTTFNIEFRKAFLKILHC
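Agonist mode: compounds alone added to overnight-plated D2 PathHunter cells for 90 min at 37 C, with 57 uM final dopamine (EC100) defining full response. Beta-arrestin recruitment detected by chemiluminescent reagent, read after 1 h at ambient temperature.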
D2 PAM-1: positively modulates the human D2 dopamine receptor allosterically | P14416 | HEK293 T-REx D2, calcium flux, EC20 dopamine potentiation | potentiation, % at 10 µM | hit rate 0.34% among 340,000 | AID 485347;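 active = potentiation over 3 SD above the plate norm, cut at about 30% in these data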; note: 0% is about no effect
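Tetracycline-induced HEK293 T-REx cells force-coupled to calcium signalling expressed D2; compounds were pin-added after a 10 s baseline, read kinetically 180 s, then an EC20 dopamine challenge followed with a further 180 s calcium read.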
D2 antagonist: D2 dopamine receptor (human) antagonism. hit rate 2% among 340,000. inhibition, % at 10 µM. HEK293 TREx D2 cells, calcium flux, dopamine EC80; in the data active = inhibition above about 30%; inactive = below that, where a call was filed; note: 0% is about no effect
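Tetracycline-induced HEK293 TREx cells expressing D2 receptor forced-coupled to calcium signalling, loaded with no-wash calcium dye. Compounds added and calcium flux read 180 s, then dopamine added at EC80 and read a further 180 s.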
D2 PAM-2: potentiates the human D2 dopamine receptor allosterically; hit rate 0.23% among 360,000; DiscoveRx D2 beta-arrestin cells, luminescence, 90 min; 100% = 57 uM dopamine signal; potentiation, % (no concentration beside the values); in the data active = potentiation above about 50%
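D2 cells co-treated with compound plus 50 nM dopamine (EC20) for 90 min at 37 deg C to detect potentiation. Beta-arrestin recruitment was read as enzyme-fragment luminescence after 1 h at ambient temperature. Full response was set by 57 uM dopamine.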
D2 ag-2: activates the human D2 dopamine receptor; activation, % at 2 µM; P14416; hit rate 0.53% among 340,000; HEK293 T-REx D2 cells, calcium flux agonist mode; AID 485358;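 active = activation over 3 SD above normal in the single-dose calcium agonist read, cut at about 30% in these data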; note: 0% is about no effect
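Calcium-flux readout, 1 cycle/sec over 180 s following compound pin transfer, in inducible HEK293 Trex D2 cells (force-coupled); dopamine controls included. Positive calcium responses during this window marked compounds as potential agonists.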
* marks the source's active call; other numbers are inactive results; . = no result shown; ! = not active in a repeat. In the library only some 2.4% were active in any assay of this set; here they are far more common.

SMILES | D2 ag-1 | D2 PAM-1 | D2 antagonist | D2 PAM-2 | D2 ag-2
CCC(C)NC(=O)c1cc2cc(S(=O)(=O)N3CCCCC3)ccc2n1C (stereo unspecified) | . | 6.4 | . | . | 0.6
O=C(Nc1nnc(-c2ccccc2F)s1)C1CCCO1 (stereo unspecified) | -1.4 | 0.6 | 39.7* | 2.3 | 0.7
COC(=O)c1ccc(-n2c(C)cc(/C=N/n3cnnc3)c2C)cc1 | 0.3 | 6.0 | 30.7* | 15.4 | 1.3
COc1cc(NC(C)=O)c2ncccc2c1NC(C)=O | -5.9 | 13.3 | 36.7* | -4.0 | 0.9
COc1ccc(OC)c(-c2noc(N3CCN(c4cc(C)ccc4C)CC3)n2)c1 | . | 1.1 | . | . | 1.3
COc1ccc(Cl)cc1NC(=O)Cn1ncc2c3ccccc3n(Cc3ccccc3)c2c1=O | . | . | . | . | -1.0
CCOc1ccc(C(C)=O)cc1CN1C(=O)c2ccccc2S1(=O)=O | -2.1 | 0.8 | 34.0* | -2.2 | 0.8
CC1(c2ccccc2)CC(C)(C)N(C(=O)c2ccccc2Cl)c2ccccc21 (stereo unspecified) | . | 2.3 | . | . | 0.2
CSc1cccc(NC(=S)NCCCN2CCN(c3ccc(F)cc3)CC2)c1 | -1.6 | -21.3 | 43.0* | -13.3 | 1.3
CNC(=S)N1N=C(c2ccc(OC)cc2)CC1c1ccc(Cl)cc1Cl (stereo unspecified) | 0.6 | -3.5 | 15.2 | 0.4 | 0.2
Cc1cc(C)c2c(c1)[C@@H]1C=CC[C@@H]1[C@H](c1ccc(S(=O)(=O)N3CCOCC3)cc1)N2 | -1.6 | 2.0 | 35.0* | -4.6 | -0.2
CC(NC(=O)CN1C(=O)COc2ccc(S(=O)(=O)N3CCCCCC3)cc21)c1ccccc1 (stereo unspecified) | . | 1.7 | . | . | -1.4
N#CCc1c(C#N)c(N)nc(N2CCN(Cc3ccc4c(c3)OCO4)CC2)c1C#N | -1.4 | -35.1 | 17.9 | -28.3 | 1.7
O=C(Cn1c(=O)nc(-c2ccccc2)c2ccccc21)NCc1ccccc1Cl | . | 2.1 | . | . | .
Cc1ccc(-c2nnc(N(C)C(=O)c3cccnc3)s2)cc1 | 3.3 | 37.6* | 3.6 | 12.2 | 0.3
Cc1ccc(S(=O)(=O)NCCc2cn3ccsc3n2)cc1 | . | -4.2 | . | . | 1.4
CCOC(=O)c1sc(NC(NC(=O)c2ccco2)(C(=O)OC)C(F)(F)F)nc1C (stereo unspecified) | -2.3 | -0.4 | 33.8* | -8.0 | 0.2
CCCS(=O)(=O)N1CCC(C(=O)N2CCC(Cc3ccccc3)CC2)CC1 | -4.1 | 7.1 | -7.9 | -7.8 | 0.6
CS(=O)(=O)Nc1ccc2[nH]c(=O)[nH]c2c1 | -0.1 | -1.9 | -0.8 | 0.4 | 1.1
Cc1cc2c(cc1S(=O)(=O)Nc1cccc(F)c1)n(C)c(=O)c(=O)n2C | -1.3 | 3.0 | -4.6 | 2.2 | -0.5
CC(Oc1ccc(Br)cc1)C(=O)NC1CCN(Cc2ccccc2)CC1 (stereo unspecified) | -5.0 | 2.3 | 64.4* | -32.4 | -0.4
COc1cc(Nc2nc3c(S(=O)(=O)c4ccccc4)nnn3c3ccc(Cl)cc23)cc(OC)c1 | . | 1.5 | . | . | 0.5
O=C(NCC(c1cccnc1)N1CCOCC1)c1cccs1 (stereo unspecified) | 0.1 | -1.7 | 33.7* | -1.5 | 0.6
O=S(=O)(Nc1ccc(-c2ccc(N3CCCC3)nn2)cc1)c1ccc(OC(F)(F)F)cc1 | . | -6.1 | . | . | 1.0
CNCc1c(OCc2ccccc2F)ccc2ccccc12 | -2.7 | -22.2 | 77.8* | -23.8 | -0.2
SMILES | D2 ag-1 | D2 PAM-1 | D2 antagonist | D2 PAM-2 | D2 ag-2
O=S(=O)(NCCc1csc2nc(-c3ccc(F)cc3)nn12)c1ccc(Oc2ccccc2)cc1 | . | 7.3 | . | . | 0.9
CCOc1ccc(NC(=O)CSc2ncc(-c3ccc(F)cc3)n2Cc2ccco2)cc1 | -2.1 | 20.7 | 12.4 | -9.6 | -0.3
Cc1ccccc1Cc1c(C)nc2nc(SCC(=O)NCCCN3CCCCC3)nn2c1C | 4.1 | 14.5 | 75.4* | -2.7 | 0.7
COc1cc2c(cc1OC)-c1n[nH]c(=S)n1C(C)(C)C2 | -4.3 | 35.0* | -0.6 | -30.9 | 1.9
O=Nc1c(O)c2ccccc2c2ccccc12 | 11.0 | . | . | 66.7* | .
CCS(=O)(=O)c1ccc2oc(SCC(=O)NCCC3=CCCCC3)nc2c1 | -1.0 | -0.8 | 67.5* | -3.2 | -1.4
Cc1cccc([N+](=O)[O-])c1NC(=O)COC(=O)C1CC2CCCC(C1)C2=O (stereo unspecified) | -5.0 | -3.0 | 7.4 | -64.1 | -0.3
CC1(C(=O)O)CCC(C(=O)Nc2ccc(OC(F)(F)Cl)cc2)C1(C)C (stereo unspecified) | 2.4 | -5.2 | 42.8* | -7.6 | 0.9
CC1CCCCC1NC(=O)CSc1nc2ccccc2[nH]1 (stereo unspecified) | -3.4 | 36.9* | -14.6 | -1.3 | -2.6
CCOC(=O)C1(CCc2ccccc2)CCN(Cc2cccc3nccnc23)CC1 | -4.3 | -24.3 | 65.3* | -6.6 | -1.4
Cc1ccc(C)c(S(=O)(=O)c2nnn3c2nc(NC(C)C)c2sccc23)c1 | . | 4.7 | . | . | -0.7
Cc1cc(Nc2ccccc2)c2c([N+](=O)[O-])cc(C)c(C)c2n1 | -1.3 | 39.5* | -14.4 | 18.4 | -0.7
Cc1c(C(=O)N2CCC(C)CC2)c(S(=O)(=O)Nc2cccc(C#N)c2)c(C)n1C | . | 8.0 | . | . | 1.8
CC(C)(CN1CCN(Cc2ccccc2)CC1)NS(=O)(=O)c1ccccc1 | -1.1 | -28.7 | 40.7* | -22.1 | 0.0
CCN(CC(=O)Nc1c(F)cccc1F)C(=O)Cc1c(C)nc2ccccc2c1C | -5.9 | 0.3 | 4.1 | -9.4 | 0.0
COc1ccc(CCNC(=O)CCc2c(C)c3cc4c(C)c(C)oc4cc3oc2=O)cc1 | . | 3.9 | . | . | -1.2
CC(C)Sc1ncc(Cl)c(C(=O)Nc2ccc(S(=O)(=O)N3CCCCC3C)cc2)n1 (stereo unspecified) | . | 0.8 | . | . | .
COc1ccc(C2C(C(=O)NCc3ccco3)CCC(=O)N2c2ccc(OC)cc2)cc1 (stereo unspecified) | -1.1 | 3.3 | 38.3* | -12.1 | -0.1
COc1ccc2c(c1)CC(C(=O)NCCCN1CCN(c3ccccc3F)CC1)CO2 (stereo unspecified) | . | -25.3 | . | . | .
O=S(=O)(c1ccsc1)N1CC=C(c2ccccc2)CC1 | 10.3 | -11.6 | 34.7* | -4.7 | 36.4*
Cc1cc(NC(=S)NC(=O)c2ccccc2)ccc1-c1cc2ccccc2oc1=O | 0.6 | -9.0 | 63.5* | -0.9 | -0.6
CC1Sc2ccc(S(=O)(=O)CCC(=O)Nc3ccc(C(C)C)cc3)cc2NC1=O (stereo unspecified) | 2.9 | 16.6 | 52.1* | 5.2 | 0.5
CCOC(=O)C1CCN(C(=O)c2cc(S(=O)(=O)N3CCCCCC3)ccc2OC)CC1 | -2.7 | 10.3 | 37.9* | -9.9 | -0.6
Nc1nc2c(s1)CCCCCCCCCC2 | 0.0 | 6.0 | 6.1 | 1.3 | 0.0
CC(Cc1ccco1)NC(=O)c1ccc(C(F)(F)F)cc1 (stereo unspecified) | -2.5 | -12.0 | 32.2* | -13.7 | -1.2
CSc1nsc(SCC(=O)Nc2ccc(OC(C)=O)cc2)n1 | -2.1 | -2.8 | -2.2 | 0.1 | -0.9
